Measured values: PubChem BioAssay (NCI)
This is part of a sample that, as a whole, favours compounds with a hit. Of some 83,000 tested, about 20% had one in any assay.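 The endpoint reported here, percent growth, reads 100 for growth as untreated, 0 for no net growth and -100 for all cells dead.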 A number with no mark means an inactive call. Active and inactive are the calls of the source. The calls were made as follows: active = growth percent below 10; inactive = the rest.

What was measured:
Assay in all cases: NCI-60 one-dose screen, 48 h (100 = growth as untreated, 0 = no growth, -100 = all killed)
Details in all cases: 10 µM unless noted
SK-MEL-2 melanoma = system: SK-MEL-2 melanoma
EKVX NSCLC = system: EKVX NSCLC
SN12C renal = system: SN12C renal
UO-31 renal = system: UO-31 renal
TK-10 renal = system: TK-10 renal
ACHN renal = system: ACHN renal
CAKI-1 renal = system: CAKI-1 renal
A498 renal = system: A498 renal
CCRF-CEM leukemia = system: CCRF-CEM leukemia
MOLT-4 leukemia = system: MOLT-4 leukemia

Row | Structure (SMILES) | growth (SK-MEL-2 melanoma) | growth (EKVX NSCLC) | growth (SN12C renal) | growth (UO-31 renal) | growth (TK-10 renal) | growth (ACHN renal) | growth (CAKI-1 renal) [%] | growth (A498 renal) | growth (CCRF-CEM leukemia) | growth (MOLT-4 leukemia)
1 | Nc1cc(-c2ccc(Cl)cc2)nn1-c1nc(-c2ccc(Br)cc2)cs1 | 96.9% | 93.6% | 97.7% | 93.4% | 96.4% | 101% | 97.8 | 91.7% | 104% | 103%
2 | COc1cc2c(c(OC)c1OC)CCC(c1cccc(C(=O)Nc3ccccc3Br)c1)O2 (stereo not given) | 87.8% | 90.1% | 85.4% | 67.3% | 87.5% | 86.2% | 95.4 | 56.6% | 86.1% | 50.4%
3 | O=C(CN1C(=O)NC2NC(=O)NC21)N/N=C/c1cccc([N+](=O)[O-])c1 (stereo not given) | 113% | 102% | 96.5% | 88.4% | 106% | 104% | 85.8 | 95.8% | 106% | 106%
4 | CC1=NC(=S)NC(c2ccccc2)/C1=C1/CC(c2ccccc2O)NN1 (stereo not given) | 108% | 95.7% | 97.5% | 73.1% | 138% | 101% | 84.8 | 93.8% | 99.1% | 99.9%
5 | COc1cc(/C=C2\C(=O)N(CCOc3cc(O)c4c(=O)cc(-c5ccccc5)oc4c3)c3ccccc32)cc(OC)c1O | 74.1% | 83.2% | 65.9% | 63.5% | 109% | 66.9% | 59.3 | 127% | 49.6% | 51.8%
6 | CC(C)c1nc(N(C)S(C)(=O)=O)nc(-c2ccc(F)cc2)c1/C=C/C(=O)C[C@@H](O)CC(=O)O | 81.1% | 107% | 110% | 93.1% | 88.4% | 108% | 98.5 | 106% | 102% | 107%
7 | CC1=C2[C@@H](CC1)[C@]1(C)O[C@@](C(C)C)(C[C@H]1OC(=O)CO)[C@H]2OC(=O)CCCc1ccccc1 | 66.8% | 94.1% | 54.9% | 39.6% | 88.4% | 56.7% | 59.8 | 59.3% | 31.8% | 23.5%
8 | COc1cc(C(=O)c2c(-c3ccccc3)oc3ccccc23)cc(OC)c1O | 50.9% | 51.3% | 43.9% | 51.9% | 78.4% | 41.7% | 32.7 | 1.19% (active) | 13.9% | 28.6%
9 | CCNCCNc1c(C)c(-c2ccc(C(F)(F)F)cc2)c(C#N)c2nc3ccccc3n12 | 102% | 92.4% | 67.2% | 79.1% | 109% | 82.5% | 92.3 | 69.6% | 86.9% | 90.9%
10 | C=C(C)[C@@H]1CC[C@]2(C#N)CC[C@]3(C)[C@H](CC[C@@H]4[C@@]5(C)CCCNC(C)(C)[C@@H]5CC[C@]43C)[C@@H]12 | 110% | 68.9% | 60.3% | 71.8% | 118% | 94.6% | 62.2 | 82.4% | 50.6% | 40%
11 | COc1ccc(C(=O)/C=C/Nc2cc(-c3ccccc3)nn2-c2ccccc2)cc1 | 101% | 89.4% | 94.5% | 79.3% | 84.2% | 99% | 94.3 | 78% | 84.2% | 85.4%
12 | COc1ccc(-c2csc(NC(=O)CSc3nc(C)cc(=O)[nH]3)n2)cc1 | 103% | 96.1% | 98.2% | 99% | 107% | 105% | 109 | 103% | 106% | 110%
13 | O=C(CSc1nc(-c2ccccc2)cn1-c1ccc(Cl)cc1)c1ccc([N+](=O)[O-])cc1 | 86.9% | 92.7% | 86.5% | 59.7% | 96.4% | 95.1% | 89 | 74.6% | 83.2% | 68.4%
14 | CCn1c2ccccc2c2cc(C(O)c3cccc4ncccc34)ccc21 (stereo not given) | 51.5% | 59.3% | 27.6% | 11.9% | 54.7% | 27.9% | 43 | 8.73% (active) | 8.21% (active) | 13.5%
15 | COC(=O)c1c(C(=O)OC)c2ccc3c4ncccc4ccc3n2c1C(=O)c1ccc(C)cc1 | 83.2% | 83.2% | 100% | 74.3% | 93.4% | 77.1% | 83.9 | 92.8% | 71.2% | 73.3%
16 | Oc1ccc(Cc2ccc(O)c3ncccc23)c2cccnc12 | -17.9% (active) | 8.21% (active) | 8.11% (active) | 1.7% (active) | -9.53% (active) | -4.29% (active) | 16.2 | 5.58% (active) | 17.4% | 11.8%
17 | COc1ccc(Cn2cc3c(c2)-c2oncc2CC3)cc1 | 68% | 66.3% | 77.8% | 68.2% | 101% | 99.2% | 64 | 57.7% | 35.2% | 58%
18 | Cc1ccccc1NC(=O)Cn1cc(CN2CCN(c3ccnc4cc(Cl)ccc34)CC2)nn1 | 110% | 97.1% | 94.7% | 71.1% | 102% | 95% | 80.3 | 84.8% | -33.5% (active) | 45.3%
19 | O=S(=O)(Nc1ccc(Br)cc1)c1ccc(-c2cnc(C3CC3)o2)cc1 | 33.6% | 53% | 33.8% | 42.3% | 64.1% | 30.8% | 40.6 | -6.87% (active) | 7.7% (active) | 15.8%
20 | Cc1nc2cccc(NCc3ccc(C(=O)NO)cc3)c2c(=O)n1-c1ccccc1 | 61.7% | 61.8% | 63.2% | 17% | 15.9% | 30.5% | 28 | 41.3% | 13.4% | 11.5%
21 | CNC1=C([N+](=O)[O-])C(c2ccc(OC)cc2)C(C#N)=C(c2ccc[nH]2)O1 (stereo not given) | 108% | 99.7% | 97.1% | 89.3% | 117% | 105% | 92.6 | 96.8% | 43.1% | 108%
22 | CCN1C(=O)N(CC)C2C1NN=c1s/c(=C3\C(=O)N(C)c4ccccc43)c(=O)n12 (stereo not given) | 60.3% | 57.8% | 36.9% | 43.6% | 69.8% | 40.9% | 42.2 | -26.9% (active) | 30.8% | 45.1%
23 | Cc1[nH]c(C(=O)Nc2ccccc2OC2CCNC2)c(Cl)c1Cl (stereo not given) | 96.5% | 70.3% | 78.2% | 45.5% | 122% | 42.8% | 76 | 70.7% | 59.3% | 87.8%
24 | O=c1c(/C=C/c2c(O)ccc3ccccc23)nnc2sc(-c3cccc([N+](=O)[O-])c3)nn12 | 79.2% | 54.4% | 45.9% | 20.1% | 83.1% | 31.7% | 24.9 | 50.5% | 18.6% | 25.9%
25 | CC(=O)O[C@H]1C[C@@]2(C)[C@@H](C[C@@H](O)[C@H]3[C@@]4(C)CC[C@H](N5CCCC5)[C@@H](C)[C@@H]4CC[C@@]32C)/C1=C(\CCC=C(C)C)C(=O)O | 100% | 94% | 98.4% | 81.2% | 95.1% | 102% | 91.6 | 104% | 42.8% | -57.9% (active)
26 | CCCCCN(CCCCC)CC(O)c1c(Cl)ccc2ccccc12 (stereo not given) | 93.4% | 62.5% | 70.2% | 37.2% | 98.1% | 54.7% | 60 | 68.3% | 67.2% | 54%
